According to ChEMBL document CHEMBL3433997, “St. Jude Leishmania screening dataset” (2016):

How the values were obtained:
Format in all cases: functional
[1] = target: Solute carrier family 2, facilitated glucose transporter member 1 (Homo sapiens) (UniProt P11166); assay: ST_JUDE_LEISH: Cytotoxicity at 2uM final concentration against transgenic Leishmania Mexicana promastigotes LmGLUT1 that are glucose transport deficient and complemented with the human glucose transporter GLUT1. Activity is measured by DNA content using SYBR green in vitro
Sequence of Solute carrier family 2, facilitated glucose transporter member 1 (Homo sapiens) (P11166 whole entry): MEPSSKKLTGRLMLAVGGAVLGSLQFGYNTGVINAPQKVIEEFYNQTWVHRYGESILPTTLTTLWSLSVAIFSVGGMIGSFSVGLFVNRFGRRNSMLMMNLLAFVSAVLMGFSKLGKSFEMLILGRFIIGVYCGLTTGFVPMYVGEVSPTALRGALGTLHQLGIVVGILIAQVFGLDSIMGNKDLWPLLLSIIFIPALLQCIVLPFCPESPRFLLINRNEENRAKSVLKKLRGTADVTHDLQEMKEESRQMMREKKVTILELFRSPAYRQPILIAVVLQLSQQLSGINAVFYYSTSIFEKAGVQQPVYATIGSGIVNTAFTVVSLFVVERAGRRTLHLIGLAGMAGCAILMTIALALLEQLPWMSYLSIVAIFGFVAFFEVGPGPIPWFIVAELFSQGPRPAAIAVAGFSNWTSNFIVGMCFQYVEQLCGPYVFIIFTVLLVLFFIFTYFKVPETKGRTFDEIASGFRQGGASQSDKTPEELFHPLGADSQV

[2] = target: Hexose transporter 1 (Plasmodium falciparum) (UniProt O97467); assay: ST_JUDE_LEISH: Cytotoxicity at 2uM final concentration against transgenic Leishmania Mexicana promastigotes LmPfHT that are glucose transport deficient and complemented with the Plasmodium falciparum hexose transporter. Activity is measured by DNA content using SYBR green in vitro
[3] = target: Glucose transporter (Leishmania mexicana) (UniProt O61059); assay: ST_JUDE_LEISH: Cytotoxicity at 2uM final concentration against transgenic Leishmania Mexicana promastigotes LmGT2 that are glucose transport deficient and complemented with the L. Mexicana glucose transporter 2. Activity is measured by DNA content using SYBR green in vitro

Compound | inhibition [1] | inhibition [2] | inhibition [3]
COc1ccccc1-n1ccnc1SCC(=O)Nc1cccc(C(F)(F)F)c1 | 3.36% | 1.61% | 2.6%
O=C(Nc1cc(C(F)(F)F)cc(C(F)(F)F)c1)NC(CCCN1CCC2(CC1)OCc1ccccc12)c1ccc(Cl)c(Cl)c1 (stereo not given) | 3% | 5.93% | -0.66%
COCCOc1ccc(C(F)(F)F)cc1NC(=O)Cc1c(F)cccc1Cl | 11.3% | 8.21% | 6.01%
CCOC(=O)C1CCN(CCOc2cc(NC(=O)/C=C/c3ccccc3Cl)ccc2Br)CC1 | 8.71% | 6.51% | 7.58%
CCC1CN2CCc3c([nH]c4ccc(OC)cc34)C2CC1CC1NCCc2cc(OC)c(OC)cc21 (stereo not given) | 3.04% | 3.2% | 4.05%
O=C(NCCCCNCC(Cc1cccc(O)c1)c1ccccc1)c1ccc(NC(=O)c2ccc(Cl)cc2)cc1 (stereo not given) | -0.19% | -3.38% | -1.18%
COc1ccc2nccc([C@@H](O)CN3CCC(NC(=O)C(=O)c4c[nH]c5c(C)cccc45)CC3)c2c1 | 0.46% | 0.43% | 0.45%
CCN1CCc2c1cc(C(=O)N[C@@H](Cc1ccccc1)[C@H](O)CNC(C)(C)c1cccc(C(F)(F)F)c1)cc2N1CCCCS1(=O)=O | 5.34% | -3.32% | 2.66%
O=S(=O)(NCCN1CCCC1)c1cccc(-c2ccc(CNCc3ccccc3)cc2)c1 | 5.11% | 2.05% | 2.83%
Cc1cc(N[C@@H](CC(C)C)C(=O)Nc2ccccc2)nc(NCc2ccccc2C)n1 | 8.7% | 8.35% | 5.01%
CC1(C)NC(N)=NC(=N)N1OCc1cccc(Cl)c1Cl | 2.02% | 3.75% | 2.46%
COc1ccc(CN2CCCN(Cc3cccc(NC(=O)c4ccc5ccccc5c4)c3)CC2)cc1 | 1.59% | 1.71% | 6.07%
O=C(Nc1ccc(CN2CCOCC2)cc1)c1ccc(-c2ccc(Br)cc2)o1 | 2.45% | 0.46% | -2.23%
O=C(O)c1cccc2c(-c3ccncc3)cccc12 | 0.79% | 1.26% | 1.31%
O=C(Nc1ccc(C(F)(F)F)cc1)c1cccc(S(=O)(=O)NC2CCN(CC3CCCCC3)C2)c1 (stereo not given) | 2.01% | 0.63% | 0.63%
CNC(=O)c1cnc(Nc2ccc(OCC(O)CN(C)C)cc2)nc1Nc1cccc(OC(C)C)c1 (stereo not given) | 2.84% | -0.45% | 1.38%
COc1ccc(Nc2nccc(N3CCC(NC(=O)Nc4ccc5c(c4)OCO5)C3)n2)cc1 (stereo not given) | 0.18% | 1.7% | 1.21%
CC(C)(C)NCCN(Cc1ccc(-c2ccc(C(F)(F)F)cc2)cc1)C(=O)Cn1c(CCc2cccc(F)c2F)nc(=O)c2c1CCC2 | 6.13% | 7.22% | 7.29%
CCn1c(-c2nonc2N)nc2c(-c3cccc(NC(=O)Nc4ccccc4OC)c3)ncc(OCCCN)c21 | 2.94% | 3.41% | 3.42%
COc1ccc2nccc([C@@H](O)CN3CCC(NCCOc4ccncc4)CC3)c2c1 | -0.38% | 1.23% | -0.87%
O=C(NCc1cccc(F)c1)Nc1ccc(-c2cccc(-c3nc4ccccc4[nH]3)c2)cc1 | 2.57% | 4.32% | -0.32%
CN1CCN(CC(=O)Nc2ccc(-c3ccc(-c4nc5ccccc5[nH]4)cc3)cc2)CC1 | 8.17% | 6.39% | 9.57%
OC[C@H](Nc1nc(C(Oc2ccccc2)c2ccccc2)nc2[nH]ncc12)c1ccccc1 (stereo not given in full) | 7.13% | 4.93% | 4.96%
CN(C(=O)C(C)(C)Oc1ccc(Cl)cc1)C1CCN(CCCCCNC(=O)/C=C/c2ccc(Cl)c(Cl)c2)CC1 | 1.85% | 2.76% | 0.52%

Compound | inhibition [1] | inhibition [2] | inhibition [3]
CC1Cc2ccccc2N1S(=O)(=O)c1cccc(C(=O)Nc2nc(-c3ccccn3)cs2)c1 (stereo not given) | 13.8% | 14.6% | 5.62%
COc1cc(Nc2nccc(N3CCC(NC(=O)Nc4ccc5c(c4)OCO5)C3)n2)cc(OC)c1OC (stereo not given) | 11.1% | 6.84% | 8.87%
COc1ccccc1C(C)NCC(=O)Nc1cccc(C(=O)Nc2cccc(C(F)(F)F)c2)c1 (stereo not given) | 3.9% | -0.5% | 4.16%
Cc1cc(-c2cccc3c(C(=O)N4CCc5cc6nccc(N7CCCN(C)CC7)c6cc54)cccc23)cc(C)n1 | -0.39% | 1.02% | 1.14%
CCCC(=O)Nc1ccc(OCCCCN(Cc2ccccc2C(F)(F)F)c2ccc(C(F)(F)F)c(C#N)c2)cc1 | 6.19% | 5.86% | 5.58%
COc1ccccc1NC(=O)Nc1ccc(-c2ccc(-c3nc4cc(C(F)(F)F)ccc4[nH]3)cc2)cc1 | 9.03% | 4.25% | 2.26%
COC(=O)CCCOc1cc(Cc2cnc(N)nc2N)cc(OC)c1OC | 7.51% | 6.32% | 9.19%
COc1cccc2c(O)c(CNC3CCCCC3)ccc12 | -0.95% | -0.26% | 1.11%
O=C(Nc1ccc2c(c1)OCO2)NC1CCN(c2ccnc(Nc3ccc(F)cc3)n2)C1 (stereo not given) | 0.34% | 6.37% | 3.79%
O=C(NC1CC1)c1ccc(N2CCC(Oc3ccc(F)cc3)CC2)nc1 | 2.46% | 1.1% | 1.42%
O=C(Nc1cccnc1)c1cc(-c2cccnc2)nc2ccc(Cl)cc12 | 6.95% | 2.76% | 1.98%
CS(=O)(=O)CCNCc1cccc(-c2ccc3c(Nc4cc(O)c(Cl)cc4F)ccnc3c2)c1 | 6.47% | 4.71% | 2.65%
Cc1ccc(CNC(=O)c2cnc(N3CCN(c4ccncc4)CC3)c(Cl)c2)cc1 | 4.68% | 6.64% | 3.12%
O=C(Nc1cccc(-c2csc(-c3ccccc3)n2)c1)c1cccs1 | 2.64% | 2.57% | 0.7%
Cc1ccc(CNC(=O)c2cc3c(=O)n4cccc(C)c4nc3n(CCN3CCOCC3)c2=N)cc1 | -0.35% | 1% | 1.48%
CC(NC(=O)c1ccc(O)c(-c2ccc(Cl)c(Cl)c2)c1)C(=O)NC1CCCCC1 (stereo not given) | 5.53% | 4.55% | 5.71%
O=C(/C=C/c1ccc(Cl)c(Cl)c1)NC1CCC(CN2CCC(Cc3c[nH]c4ccccc34)CC2)CC1 (stereo not given) | 2.9% | 3.43% | 3.79%
Cc1cc(N(C)C)nc(Nc2ccc(NS(=O)(=O)c3ccccc3)cc2)n1 | 7.64% | 10.6% | 5.82%
CCOc1cc(C(=O)N[C@@H](Cc2ccccc2)[C@H](O)CNC(C)(C)c2cccc(OC)c2)cc(N2CCCS2(=O)=O)c1 | 2.48% | -0.71% | 0.74%
CC(C)Cn1cc(C2CCN(CCN3CCC(CNC(=O)c4ccc(-c5ccc(C#N)cc5)cc4)CC3)CC2)c2ccccc21 | 2.71% | 5.31% | 2.53%
COc1ccc(NC(=O)[C@H](Cc2ccccc2)Nc2cc(C)nc(NCCc3cccs3)n2)cc1 | 2.27% | 2.32% | -0.24%
CN(C)Cc1ccc(-c2ccc3c(Nc4ccc(Oc5ccccn5)cc4)ccnc3c2)o1 | 0.08% | 4.31% | 2.19%
CC(C)CC(=O)N1CCNC[C@@H]1C(=O)NCCSCc1c(F)cccc1Cl | 3.36% | 5.07% | 4.3%
Cc1nn(-c2ccccc2)c2nc(-c3ccccc3)cc(C(=O)N3CCOCC3)c12 | 1.26% | 0.16% | -2.24%

Compound | inhibition [1] | inhibition [2] | inhibition [3]
NC(=O)c1cc2nc(Nc3ccc(F)cc3)nc(Nc3ccc(S(N)(=O)=O)cc3)c2[nH]1 | 1.3% | 0.26% | 0.35%
CCCCCCCCOc1ccc(N2C(N)=NC(N)=NC2(C)C)cc1 | 2.56% | 3.69% | -0.03%
Cc1cc(N[C@@H](Cc2ccccc2)C(=O)Nc2ccccc2)nc(NCCc2ccc(F)cc2)n1 | 3.66% | 3.68% | 1.86%
Cc1ccc(C(CC(=O)Nc2nccs2)c2ccc(OC(C)C)cc2)cc1 (stereo not given) | -1.83% | 0.63% | -1.31%
CC(=O)CCc1ccc(OCCN(Cc2ccccc2C(F)(F)F)c2ccc(C#N)c(C(F)(F)F)c2)cc1 | 3.66% | 4.24% | 2.73%
O=C(c1cccc(Cl)c1)N1CCN(c2ccc([N+](=O)[O-])c(NC3CC3)c2)CC1 | 0.4% | 2.47% | 0.25%
Cn1c(N=C2NC3(c4ccccn4)NC(=Nc4nc5ccccc5n4C)NC3(c3ccccn3)N2)nc2ccccc21 (stereo not given) | 1.54% | 2.5% | 0.64%
NC(=O)c1cccc(Nc2nccc(Nc3ccc(Oc4c(Cl)cccc4Cl)c(Cl)c3)n2)c1 | 9.27% | 9.62% | 2.92%
O=C(c1ccc(-c2cccc(-c3nc4cc(F)ccc4[nH]3)c2)cc1)N1CCCCC1CN1CCC(O)C1 (stereo not given) | 4.71% | 4.55% | 3.96%
COc1ccc(OC(C)CNC(=O)c2cc([N+](=O)[O-])ccc2-c2ccc(OC)cc2)cc1 (stereo not given) | 0.03% | -1.79% | -4.55%
Cc1nc2sccn2c1C(=O)NCCc1ccccc1Cl | 0.29% | 1.15% | 1.69%
COc1cc(Nc2nccn3c(-c4ccsc4)cnc23)cc(OC)c1OC | 7.63% | 5.81% | 4.31%
N=c1n(CCN2CCCCC2)c2ccccc2n1CC(=O)c1cccc([N+](=O)[O-])c1 | 2.8% | 4.32% | 0.59%
FC(F)(F)c1cc(C(F)(F)F)c2cc(CNCCCNc3nc4ccccc4[nH]3)[nH]c2c1 | -1.02% | 0.32% | -1.92%
Cc1ccc2[nH]c(-c3cc(-c4ccc(OCc5ccccc5)cc4)cnc3N)nc2c1 | 1.75% | 2.05% | -0.31%
O=C(NCCCCN1CCN(CC=Cc2ccccc2)CC1)c1ccc(NC(=O)c2cc(Cl)cc(Cl)c2)cc1 | -0.99% | -0.05% | -0.79%
COc1ccccc1CNC(=O)c1cc(C2CC2)nc2c1cnn2C(C)C | 15.2% | 11.5% | 8.12%
O=C(NCCNc1nc(NCCNC(=O)Nc2ccccc2)c2ccc(=O)n(-c3c(F)cccc3F)c2n1)Nc1ccccc1 | 2.75% | 1.99% | -0.37%
O=C(Nc1ccccc1-c1ccccc1)C1CCCN1C(=O)Nc1ccc(Cl)cc1 (stereo not given) | -0.38% | -0.89% | -2.33%
Cc1ccc(O)c(Nc2c3c(c(C#N)c4nc5ccccc5n24)CCC3)c1 | 2.48% | 1.2% | -0.54%
Cc1cccc(C)c1N1CCN(C2CCC(NC(=O)/C=C/c3ccccc3)CC2)CC1 (stereo not given) | 1.7% | 1.21% | 1.49%
Cc1ccc(C(=O)Cn2nc(-c3ccc(C)c(S(=O)(=O)N4CCCC4)c3)ccc2=O)cc1 | 1.61% | 0.61% | 2.62%
